About 83,000 compounds went through this panel and 20% of them were active in at least one assay; those are over-represented in the sample as a whole.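 Single-dose data. Exposure time 48 hours. Values below 10 considered active.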 Active and inactive are the calls of the source.
These compounds were tested on OVCAR-8 ovarian (assay: NCI-60 one-dose screen, 48 h (100 = growth as untreated, 0 = no growth, -100 = all killed)). Conditions: 10 µM unless noted.
Procedure: Growth inhibition of the OVCAR-8 human tumor cell line is measured as a screen for anti-cancer activity. Cells are grown in 96 well plates and exposed to the test compound for 48 hours. Compounds are tested at a single concentration, which is 10^-5 M for most compounds. The reported endpoint is percent growth (GI% or GIPRCNT), where numbers from 0 - 100% represent growth inhibition, and numbers from -100% - 0 represent cell death. For example, a value of 40 represents 60% growth inhibition. A value of 0 means no net growth occurred over the course of the experiment. A value of -40 indicates 40% of cells at the beginning of the experiment died by the end of the experiment. A value of -100 means all cells are dead at the end of the experiment.
NCI-60 Human Tumor Cell Lines Screen was performed using the standard one-dose NCI protocol, which is described in more detail at https://dtp.cancer.gov/discovery_development/nci-60/default.htm.
Compounds with GIPRCNT values below 10 were considered active. Activity score was based on GIPRCNT using the following formula: […]
Score is 0 for GIPRCNT values of 100 or above, 50 for GIPRCNT values of 0, and 100 for GIPRCNT values of -100.

SMILES	growth
COc1cc(C2C=C(C)N=C3SC=CN32)cc(OC)c1OC (stereo not given)	103% (inactive)
COC(=O)[C@H]1[C@H](OC)[C@@H](OC(=O)/C=C/c2ccncc2)CC2CN3CCc4c([nH]c5cc(OC)ccc45)[C@@H]3C[C@@H]21 (stereo not given in full)	81% (inactive)
O=C(CNc1ccc(Cl)cc1)Nc1ccc(-c2nc3ccccc3s2)cc1	66.4% (inactive)
c1cncc(CNc2ccccc2-c2nnc(Nc3ccc4c(c3)OCCO4)o2)c1	27.1% (inactive)
CC1Cc2c(N(C)C)ncnc2N(C)c2ccc(Cl)cc21 (stereo not given)	45.9% (inactive)
CC(C)C[C@H](NC(=O)[C@H](Cc1ccccc1)n1ccc(N2CCCCC2)cc1=O)B(O)O	31.8% (inactive)
COc1ccc(/C=C\c2cc(OC)c(OC)c(OC)c2)c(NS(=O)(=O)c2ccc(C(C)(C)C)cc2)c1O	21.9% (inactive)
COc1cccc(/C=C/C(=O)c2sc(Nc3ccc(O)cc3)nc2C)c1	99.4% (inactive)
O=C(Nc1cccc(C(F)(F)F)c1)Nc1ccc(OCc2nnc(-c3ccccc3)o2)c(F)c1	38.5% (inactive)
CCCCCCCCCCCCNC(=S)N/N=C/c1ccc(Cl)c(Cl)c1	100% (inactive)
O=C(CSc1nc(-c2ccc(Cl)cc2)cn1-c1ccc(Cl)cc1)c1ccc(Br)cc1	48% (inactive)
Nc1c(C(=O)Nc2ccccc2)sc2nc3c(cc12)CN(Cc1ccccc1)CC3	74.8% (inactive)
COc1ccc(-c2nc(-c3nc4ccc(F)cc4[nH]3)cc3c2[nH]c2ccccc23)cc1	13.6% (inactive)
CCN(CC)P(=O)(N(CC)CC)N(CCCSC/C=C(\C)CC/C=C(\C)CCC=C(C)C)CCCN1CCN(C)CC1	97.1% (inactive)
COc1ccc(N=C2NN=C(c3ccc(F)cc3)CS2)cc1OC	105% (inactive)
CCNC(=O)C1CCCN1C(=O)C(CCCN=C(N)N)NC(=O)C(CC(C)C)NC(=O)C(CC(C)C)NC(=O)C(Cc1ccc(O)cc1)NC(=O)C(CO)NC(=O)C(Cc1c[nH]c2ccccc12)NC(=O)C(Cc1cnc[nH]1)NC(=O)C1CCC(=O)N1 (stereo not given)	95.9% (inactive)
CC1=NN2C(=NC3=C(CCC/C3=C\c3ccc(Cl)cc3)C2c2ccc(Cl)cc2)S1 (stereo not given)	90.2% (inactive)
CCCCCCC[C@@H](O)CC(=O)N[C@H](CCCCN)C(=O)N[C@H](Cc1c[nH]c2ccccc12)C(=O)NC(CCCCN)C(=O)N[C@H](CC(C)C)C(=O)N[C@H](Cc1ccccc1)C(=O)N[C@H](CCCCN)C(=O)N[C@H](CCCCN)C(=O)N[C@H](CC(C)C)C(=O)N1CCCC1C(=O)N[C@H](CCCCN)C(=O)N[C@H](Cc1ccccc1)C(=O)N[C@H](CC(C)C)C(=O)N[C@H](Cc1c[nH]cn1)C(=O)N[C@H](CC(C)C)C(=O)N[C@H](C)C(=O)N[C@H](CCCCN)C(=O)N[C@H](CCCCN)C(=O)N[C@H](Cc1ccccc1)C(=O)O (stereo not given in full)	-11.1% (active)
Cc1cc(NC(=O)COC(=O)c2sc3cc(F)ccc3c2Cl)no1	112% (inactive)
Cc1ccc2c(c1)ncn2-c1ncnc2c1CC(C)c1ccccc1N2C (stereo not given)	8.64% (active)

SMILES	growth
COc1ccc(NC(=O)CSc2nc3ccccc3c(=O)n2Cc2cc(OC)c(OC)c(OC)c2)cc1	91.9% (inactive)
COc1ccc(C(=O)/C=C/c2ccc(/C=C/c3cc(OC)c(OC)c(OC)c3)cc2)cc1	28.4% (inactive)
CCSc1nnc(NC(=O)COc2ccc(Cl)cc2C)s1	100% (inactive)
O=C(Cc1n[nH]c(=O)c2ccccc12)OCc1c(Cl)cccc1Cl	102% (inactive)
CCCCCCCCCCCCCCCCCCOc1cccc(CCOP(=O)(O)OCC[N+](C)(C)C)c1	95% (inactive)
CC(C)(C)c1cc(-c2nc3ccc(N4CCN(CCO)CC4)cc3[nH]2)cc(C(C)(C)C)c1O	83.8% (inactive)
COc1ccc(Cn2c(SC)nc(=O)n(Cc3ccc(Cl)cc3)c2=O)cc1	96% (inactive)
O=C(NCCc1c[nH]c2ccccc12)C1Cc2ccccc2CN1C(=O)c1ccco1 (stereo not given)	100% (inactive)
COc1cc(/C=C/C(=O)c2ccc(NC(=O)CN3CCN(c4cc5c(cc4F)c(=O)c(C(=O)O)cn5C4CC4)CC3)cc2)cc(OC)c1OC	4.74% (active)
O=c1[nH]c2ccccc2cc1-c1nnc(Cc2ccccc2)o1	57.8% (inactive)
COc1cc(/C=C2\CCCC3=C2NC(C)=NC3c2cc(OC)c(OC)c(OC)c2)cc(OC)c1OC (stereo not given)	5.87% (active)
COc1cc(OC)c(C(=O)/C=C/c2ccc(C(F)(F)F)cc2)c(OC)c1	40.3% (inactive)
COc1cc(CCn2nnc3c(Nc4ccc(N5CCOCC5)cc4)ncnc32)cc(OC)c1	109% (inactive)
CC1=CNNc2c3ncnc-3ncn21	107% (inactive)
CC(CCc1ccccc1)NC(=O)c1n[nH]c(=O)c2ccccc12 (stereo not given)	101% (inactive)
CCOC(=O)C(Cc1ccccc1)n1c(O)c(C=Nc2ccc(C(=O)OCCN(CC)CC)cc2)sc1=O (stereo not given)	92.8% (inactive)
C=CCOc1ccc(/C(O)=C2\C(=O)C(=O)N(c3nccs3)C2c2ccccc2F)cc1 (stereo not given)	102% (inactive)
CC(C)[C@H](CO)Nc1nc(Nc2ccc(C(=O)NCCNS(=O)(=O)c3cccc4c(N(C)C)cccc34)c(Cl)c2)c2ncn(C(C)C)c2n1	9.87% (active)
O=S(=O)(NCCNc1cc(-c2cn(-c3ccccc3)nc2-c2ccccc2)ccn1)c1cccc2ccccc12	56% (inactive)
Cn1cc(C=O)c2ccccc21	95.2% (inactive)

— PubChem BioAssay (NCI)
